Measurements taken from PubChem BioAssay (NCI).
Compounds without any hit were thinned out: in the full panel of roughly 83,000, 20% have a hit.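 Treatment: one concentration, 48 hours, 96-well format. Scoring: percent growth, with anything below 10 considered active.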 Unmarked numbers belong to inactive results. Activity calls are given as the source filed them.

Assays:
Experiment in all cases: NCI-60 one-dose screen, 48 h (100 = growth as untreated, 0 = no growth, -100 = all killed)
Details in all cases: 10 µM unless noted
NCI-H226 lung = test system: NCI-H226 lung
NCI-H322M lung = test system: NCI-H322M lung
HOP-62 NSCLC = test system: HOP-62 NSCLC
NCI-H460 lung = test system: NCI-H460 lung
NCI-H522 lung = test system: NCI-H522 lung
A549/ATCC NSCLC = test system: A549/ATCC NSCLC
786-0 renal = test system: 786-0 renal
COLO 205 colon = test system: COLO 205 colon
HOP-92 NSCLC = test system: HOP-92 NSCLC

Structure (SMILES)	growth (NCI-H226 lung)	growth (NCI-H322M lung)	growth (HOP-62 NSCLC)	growth (NCI-H460 lung)	growth (NCI-H522 lung)	growth (A549/ATCC NSCLC)	growth (786-0 renal)	growth (COLO 205 colon)	growth (HOP-92 NSCLC)
N/C(=N\c1nc2ccccc2s1)NC(=O)Nc1c(Cl)cccc1Cl	67.2%	68.2%	58.7%	17.8%	-19.3% (active)	38.8%	52.5%	46.2%	–
Cc1ccc(NC(=O)CN2CCN(c3ncnc4c3cnn4-c3ccccc3)CC2)cc1	76.5%	86.5%	95.6%	74%	-41.1% (active)	89.1%	105%	111%	–
C#CCOc1cc(N(CC)CC)ccc1C(C(=O)NC(C)(C)C)N(C(=O)C1CCc2cc(F)ccc2O1)c1ccccc1F (stereo not given)	34.4%	72.2%	–	30.1%	31.2%	35.2%	44.1%	–	18.6%
Cn1cc(-c2nc(N)nnc2-c2c[nH]c3ccc(F)cc23)c2cc(Br)cnc21	–	34.8%	20.1%	0.596% (active)	-52.3% (active)	11.1%	5.54% (active)	–	-6.31% (active)
CC(=O)OCC1OC(OC2C(COC(C)=O)OC(n3cc(COc4ccc5ccc(=O)oc5c4)nn3)C(OC(C)=O)C2OC(C)=O)C(OC(C)=O)C(OC(C)=O)C1OC(C)=O (stereo not given)	101%	103%	103%	108%	71.3%	112%	96.4%	116%	–
COc1cc2c(c(OC)c1OC)C(=O)CC(c1cccc(NC(=O)c3cc(NC(=O)[C@H](C)N)ccc3Cl)c1)O2 (stereo not given in full)	–	81.2%	–	51.4%	1.34% (active)	56%	45%	74.5%	17.9%
COc1cc(C2CC(c3ccc(S(=O)(=O)NCCNc4nc(Nc5ccc(F)cc5)nc(N(C)C)n4)cc3)=Nc3c(N)nc(N)nc3N2)cc(OC)c1OC (stereo not given)	91.4%	86.7%	94.3%	84.5%	84.2%	97.9%	75.3%	104%	–
COc1ccc2oc(=O)c(C3(C)NC(=O)c4c(/C=C/C(=O)OC(C)(C)C)cccc4N3)cc2c1 (stereo not given)	–	66.9%	61%	47.2%	27.8%	27.3%	66.7%	44.9%	–
CCS(=O)(=O)N1CCCC(C(=O)Nc2nc3ccc(NC(=O)c4ccc(F)c(OC)c4F)cc3s2)C1 (stereo not given)	48%	82.3%	–	62.5%	52%	77.4%	58.1%	54.3%	–
COc1ccc(Cc2nn(CC(=O)N/N=C/c3ccc(F)cc3)c(=O)c3c(C)noc23)cc1	27.4%	–	-53.1% (active)	13.3%	64.5%	14%	-20.9% (active)	59.3%	-20.5% (active)
CC(=O)OC[C@@]1(C)C2CC[C@]3(C)C(CC=C4C5CC(C)(C)CC[C@]5(C(=O)Nc5ccc(F)cc5)CC[C@]43C)[C@@]2(C)C[C@@H](OC(C)=O)[C@@H]1OC(C)=O (stereo not given in full)	47.7%	–	41.3%	11.5%	49.5%	40.6%	59%	43.1%	–
Cn1cc(-c2cc(N)n3nc(-c4cn(C)c5ccc(Cl)cc45)cc3n2)c2ccccc21	105%	103%	–	115%	100%	107%	88.4%	117%	133%
Cn1cc(-c2nc(N)nnc2-c2c[nH]c3ccc(Br)cc23)c2cccnc21	–	63.3%	53.2%	32.8%	31.8%	56.7%	37.1%	–	94.1%
N#Cc1c(-c2ccccc2Cl)cc(-c2ccc3ccccc3c2)[nH]c1=O	-24.5% (active)	28.1%	-7.48% (active)	–	85%	17.5%	-40.9% (active)	108%	–
C#C[C@]1(O)CC[C@H]2[C@@H]3CC=C4c5sc(-c6ccc(O)c(O)c6)nc5CC[C@]4(C)[C@H]3CC[C@@]21C	-65.4% (active)	-79.6% (active)	–	-77.6% (active)	-77.1% (active)	-78.6% (active)	-88.3% (active)	-80.2% (active)	-53.8% (active)
C=C1CC[C@@H]2[C@]3(C)COC(c4cn[nH]c4-c4cccc(Cl)c4)O[C@@H]3CC[C@@]2(C)[C@@H]1C/C=C1/C(=O)OCC1O (stereo not given in full)	-91.1% (active)	37.9%	0.166% (active)	-3.88% (active)	-60% (active)	-19.2% (active)	-92.7% (active)	-35% (active)	–
